In PubChem BioAssay (NCI):
About 83,000 compounds went through this panel and 20% of them were active in at least one assay; those are over-represented in the sample as a whole.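 Growth was measured after 48 h exposure to one concentration of compound in 96-well plates. Values under 10 count as active.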 Unmarked numbers belong to inactive results. Activity calls are given as the source filed them.

Assays:
Assay in all cases: NCI-60 one-dose screen, 48 h (100 = growth as untreated, 0 = no growth, -100 = all killed)
Details in all cases: 10 µM unless noted
SK-MEL-2 melanoma = system: SK-MEL-2 melanoma
EKVX NSCLC = system: EKVX NSCLC
SN12C renal = system: SN12C renal
UO-31 renal = system: UO-31 renal
TK-10 renal = system: TK-10 renal
ACHN renal = system: ACHN renal
A498 renal = system: A498 renal
CCRF-CEM leukemia = system: CCRF-CEM leukemia
MOLT-4 leukemia = system: MOLT-4 leukemia
SR leukemia = system: SR leukemia
RPMI-8226 leukemia = system: RPMI-8226 leukemia
OVCAR-5 ovarian = system: OVCAR-5 ovarian
OVCAR-4 ovarian = system: OVCAR-4 ovarian
SK-OV-3 ovarian = system: SK-OV-3 ovarian
IGROV1 ovarian = system: IGROV1 ovarian
OVCAR-3 ovarian = system: OVCAR-3 ovarian
HS 578T breast = system: HS 578T breast
NCI/ADR-RES ovarian = system: NCI/ADR-RES ovarian
T-47D breast = system: T-47D breast
OVCAR-8 ovarian = system: OVCAR-8 ovarian

| SMILES | growth (SK-MEL-2 melanoma) | growth (EKVX NSCLC) | growth (SN12C renal) | growth (UO-31 renal) | growth (TK-10 renal) | growth (ACHN renal) | growth (A498 renal) | growth (CCRF-CEM leukemia) | growth (MOLT-4 leukemia) | growth (SR leukemia) | growth (RPMI-8226 leukemia) | growth (OVCAR-5 ovarian) | growth (OVCAR-4 ovarian) | growth (SK-OV-3 ovarian) [%] | growth (IGROV1 ovarian) | growth (OVCAR-3 ovarian) | growth (HS 578T breast) | growth (NCI/ADR-RES ovarian) | growth (T-47D breast) | growth (OVCAR-8 ovarian) |
| --- | --- | --- | --- | --- | --- | --- | --- | --- | --- | --- | --- | --- | --- | --- | --- | --- | --- | --- | --- | --- |
| COc1ccc(-c2cc(C(=O)N3N=C(c4ccc(N)cc4)CC3c3ccc(OC)cc3)c3cc(OC)ccc3n2)cc1 (stereo not given) | 64.5% | 68.9% | 61.8% | 56.6% | 93.8% | 54.5% | 71.3% | 63.3% | 54.5% | 19.4% | 16.9% | 103% | 71.9% | 78.3 | 50.8% | 22% | 45.9% | -8.76% (active) | 43.4% | – |
| COc1ccc2nc(-c3ccc(OC)c(OC)c3)cc(-c3nnc(SCC(=O)Nc4ccc(C(C)=O)cc4)o3)c2c1 | 100% | 108% | 98.8% | 91.7% | 109% | 101% | 93.6% | 94.8% | 95.5% | 88.8% | 90.8% | 109% | 106% | 109 | 113% | 111% | 97.3% | 108% | 94.6% | – |
| CCCCCCN1C(=O)CN=C1Nc1ccc2cc3ccc(NC4=NCC(=O)N4CCCCCC)cc3nc2c1 | 79.9% | 56.9% | 26.7% | 51.7% | 75.9% | 67.6% | 104% | 12% | 9.83% (active) | 0.413% (active) | -22.6% (active) | 75% | 55.6% | 103 | 53.7% | -35.9% (active) | 56.6% | 81.3% | 32.9% | – |
| O=C1Nc2ccc(Cl)cc2/C1=N/c1nc(-c2ccc(F)cc2)cs1 | 39.9% | 44.5% | 54.8% | 50.4% | 59.2% | 48.5% | 33.3% | 11.1% | 1.99% (active) | 1.96% (active) | 8.37% (active) | 75% | 32.2% | 56.4 | 25.6% | 39.2% | 38.5% | 79.8% | 25.3% | – |
| N#Cc1c(-c2ccc(F)cc2)c(C#N)c2c(C#N)c(N)nn2c1N | 102% | 96.8% | 104% | 75.4% | 86.4% | 95.7% | 93.7% | 104% | 85.9% | 93.7% | 104% | 96.1% | 100% | 82.2 | 80.9% | 98.7% | 98% | 99.9% | 66.4% | – |
| C=C1C(=O)O[C@H]2[C@H]1CC/C(COC(=O)CCCCCCC(=O)OC/C1=C/CC[C@@]3(C)O[C@H]3[C@H]3OC(=O)C(=C)[C@@H]3CC1)=C\CC[C@@]1(C)O[C@@H]21 | 84.6% | 24.6% | 6.29% (active) | -21.8% (active) | -5.79% (active) | -38.6% (active) | 96.3% | 4.54% (active) | 2.4% (active) | -2.74% (active) | 2.81% (active) | 61% | 42.3% | 94.6 | 11.2% | -3.87% (active) | 27.2% | 46.6% | -18.1% (active) | – |
| CCCCC(=O)Nc1c(C(=O)Nc2ccccc2)sc2nc3c(cc12)C(OC(=O)CCCC)CCC3 (stereo not given) | 93.8% | 91.9% | 96.9% | 89% | 98.2% | 115% | 64.7% | 69.8% | 75.9% | -10.6% (active) | 48.9% | 111% | 36.7% | 108 | 99.8% | – | 89.5% | – | 79% | 84.7% |
| COC(=O)CCc1n(Cc2ccc3ccccc3c2)c2ccccc2[n+]1Cc1ccc2ccccc2c1 | -56.2% (active) | 42.1% | 7.8% (active) | 78.9% | -5.81% (active) | 86.8% | 8.46% (active) | 9.86% (active) | 3.6% (active) | -47.7% (active) | -21.3% (active) | 18% | 7.13% (active) | 10.8 | -26.4% (active) | – | 25% | – | -0.425% (active) | 6.77% (active) |
| Nc1c(C(=O)Nc2ccccn2)sc2nc3c(cc12)CCCCC3 | 44.2% | 37.8% | 39.4% | 49% | 71.9% | 52.6% | 25.9% | 6.92% (active) | 15.5% | 8.04% (active) | 11.4% | 39.6% | 53.5% | 36.2 | 44.9% | -3.52% (active) | 30.5% | 9.19% (active) | 36.4% | – |
| CN(C)CCCn1c2c(c3cc(-c4ccco4)ccc3c1=O)C(=O)c1ccccc1-2 | 117% | 81.4% | 51.9% | 51.6% | 66.3% | 48.5% | 93.7% | 36.2% | 10.9% | -40.2% (active) | 46.3% | 104% | 53% | 93.1 | 52.2% | 72% | 79.9% | 53.6% | 49.2% | – |
| C#C[C@@]1(O)[C@@H](CO)O[C@@H](n2cc(-c3ccco3)c3c(N)ncnc32)[C@@H]1O | 84.3% | 67.3% | 71.8% | 36.5% | 69.1% | 90.2% | 54.6% | 86.9% | 32.8% | 94.4% | 80.3% | 66.9% | 61.2% | 26.3 | -11.6% (active) | 80.3% | 49.8% | 61.7% | -17.2% (active) | – |
| COc1ccc(NC(=O)Nc2ccc(Nc3nc(C)cc(Nc4ccc(C)cc4)n3)cc2)cc1 | -61.9% (active) | -70.9% (active) | -71% (active) | -90.5% (active) | -95.9% (active) | – | 107% | -7.9% (active) | -35.3% (active) | -37.1% (active) | -45.9% (active) | -85.7% (active) | -87.1% (active) | 69 | -70.5% (active) | -95.5% (active) | -21.6% (active) | – | -60.1% (active) | -56.6% (active) |
| O=S(=O)(Nc1nccs1)c1ccc(Nc2nc(-c3ccncc3)cs2)cc1 | 105% | 107% | 97.4% | 101% | 120% | – | 113% | 104% | 117% | 111% | 99.3% | 117% | 115% | 108 | 84.1% | 118% | 96.8% | 122% | 105% | 121% |
| CCOC(=O)c1c(C)nc2c(c1N)/C(=C/c1cccs1)C(=O)N2Cc1ccccc1 | 60% | 82% | 73.2% | 45.6% | 90.1% | – | 70.2% | 29.8% | 18.8% | 9.76% (active) | -21.2% (active) | 119% | 82.3% | 96.6 | 48% | 53.2% | 93.2% | 79% | 43% | 70.7% |
| CC(C)(C)c1ccc2oc(=O)n(SC(Cl)(Cl)Cl)c2c1 | 93.9% | 92.2% | 102% | 94.9% | 92.4% | – | 109% | 83.5% | 77.2% | 92.3% | 102% | 105% | 106% | 102 | 111% | 106% | 119% | 100% | 93.4% | 111% |
| O=c1[nH]nc(-c2ccccc2)c2sc(NC(=S)Nc3ccc(Cl)cc3)nc12 | 85.5% | 83% | 103% | 84.4% | 96.5% | – | 86% | 99.2% | 79.6% | 91.7% | 87.8% | 98.6% | 91.6% | 62.3 | 94.2% | – | 102% | 95.3% | 59% | 89.6% |
